Compound activity: PubChem, National Center for Advancing Translational Sciences (NCATS)
Compounds with a hit are over-represented: about 7.3% of the library has one in this group of screens.
AmpC inh no detg – AmpC beta-lactamase inhibition without detergent; AmpC nitrocefin hydrolysis, absorbance 480 nm, 0.0001% Triton; Potency, µM (series often up to 57.1 µM), most hits filed as inhibitors; 330,000 tested, 0.52% active; P00811; further: nearly all actives have a fitted effect of over 20% in size
Target sequence (P00811 whole entry, looked up): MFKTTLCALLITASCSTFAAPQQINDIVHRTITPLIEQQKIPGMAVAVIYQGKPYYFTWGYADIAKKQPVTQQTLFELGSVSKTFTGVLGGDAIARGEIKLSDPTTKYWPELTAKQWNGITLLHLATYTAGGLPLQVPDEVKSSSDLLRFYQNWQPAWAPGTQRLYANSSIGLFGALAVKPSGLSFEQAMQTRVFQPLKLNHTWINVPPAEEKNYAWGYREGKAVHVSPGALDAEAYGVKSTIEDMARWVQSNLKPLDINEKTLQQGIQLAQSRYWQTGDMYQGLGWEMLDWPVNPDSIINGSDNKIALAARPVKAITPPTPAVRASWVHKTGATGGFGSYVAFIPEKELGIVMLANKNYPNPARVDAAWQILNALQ
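AmpC (5.3 nM in the dispensed reagent) in 20 mM phosphate pH 7.0 with 0.01% (detergent screen) or 0.0001% Triton X-100 was preincubated with compounds for 15 min at room temperature. Nitrocefin was then added from an 800 uM solution, and hydrolysis was followed at 480 nm.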
FMDV antiviral – antivirals against foot and mouth disease virus; FMDV antiviral cell-based qHTS; Potency, µM (titrated, usually from 57.9 µM), actives largely listed as inhibitors; 410,000 tested, 1.2% active; AID 1159524; calls by dose curve; tested in HEK293T cells; further: read-out not given here; nearly all actives have a fitted effect of over 45% in size
AmpC inh detg – AmpC beta-lactamase inhibition with detergent present; AID 485294; Potency, µM (doses to about 114 µM), actives largely listed as inhibitors; P00811; AmpC hydrolysis of nitrocefin, absorbance 480 nm, 0.01% Triton; 370,000 tested, 0.041% active; further: nearly all actives have a fitted effect of over 25% in size
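AmpC (5.3 nM in the dispensed reagent) in 20 mM phosphate pH 7.0 with 0.01% (detergent screen) or 0.0001% Triton X-100 was preincubated with compounds for 15 min at room temperature. Nitrocefin was then added from an 800 uM solution, and hydrolysis was followed at 480 nm.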
HCV inh – HCV inhibition | AID 651820 | Potency, µM (highest dose often 41.8 µM), hits mostly inhibitors | 340,000 tested, 3.4% active | Huh7.5.1 HCVcc-Cre infection, luciferase reporter, 44 h
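Infectious HCVcc-Cre (~0.5 moi) was added to cells just after compound, with cells seeded 4 h earlier at 1,000 per well. Luciferase activity after 44 h culture reported infection; substrate was incubated 15 min at room temperature before reading.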
HCMV antiviral – human cytomegalovirus inhibition; activity change, negative = inhibition, % at 57.5 µM; 410,000 tested, 4.5% active; HFF cells, HCMV-luciferase reporter, 72 h; stronger effect = lower value; in the data active means activity change below about -60%; inconclusive means no clear call, values can overlap the other calls; inactive means above about -39%
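Compounds were evaluated in HFFs infected with an HCMV luciferase reporter virus (MOI 1 PFU/cell). Luciferase in lysates collected 72 h post infection served as the replication measure.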
Numbers stand for hits; . = inactive; ? = inconclusive; / = no result shown; ! = not confirmed by another sample; [ ] = dose if it differs, or a comment. Unless noted, the call rests on the fitted dose curve; in most records, active means well fitted curve in the direction sought with a large enough effect; inconclusive means small, poorly fitted or top-dose-only effect, or another doubt; inactive means no such curve, though single readings can be large; an effect the other way counts as inactive or inconclusive.

SMILES	AmpC inh no detg	FMDV antiviral	AmpC inh detg	HCV inh	HCMV antiviral
COc1cc(NC(=O)C(NS(=O)(=O)c2ccc3c(c2)CCCC(=O)N3)C(C)C)cc(OC)c1 (stereo unspecified)	/	.	.	/	.
Cc1ccc(Sc2ccc(S(=O)(=O)Nc3ccc(C(=O)O)cc3)cc2)cc1C	.	.	/	.	.
Cc1ccc2nc(N/N=C\c3ccc([N+](=O)[O-])o3)nc(-c3ccccc3)c2c1	.	.	.	?	?
Cc1cccc(C(=O)N(Cc2nc3ccccc3c(=O)[nH]2)C2CCCCC2)c1	.	.	.	.	-79.4
Nc1c(C(=O)Nc2ccc(S(=O)(=O)N3CCCC3)cc2)sc2nc3ccc(OC(F)(F)F)cc3cc12	.	.	.	?	-96
Clc1cccc(Cl)c1-c1nnc2ccc(N3CCOCC3)nn12	0.5µM	.	.	.	.
O=C(Cc1ccccc1)NNc1c2ccccc2nc2ccccc12	.	.	.	?	-67
CCN(CC)CCNC(=O)c1ccc(N2CCCCC2)c(NS(=O)(=O)c2ccc(C)cc2)c1	.	.	.	11µM	?
Cc1noc(C)c1CSCC(=O)Nc1nc(-c2ccc(F)c(F)c2)cs1	.	18µM	.	13µM	.
CCOC(=O)c1c(C)oc2nc(C)nc(NCC3CCN(Cc4ccc(C)cc4)CC3)c12	/	.	.	/	.
CCCc1cc(NC(=O)COC(=O)c2ccc(O)cc2O)n(-c2ccccc2)n1	.	?	/	11µM	.
O=C1SC(c2ccccc2)=C/C1=C\N1CCCCC1	.	/	.	11.2µM	.
COc1ccc(S(=O)(=O)N2CCC[C@H]2C(=O)N2CCC[C@H]2C(=O)NCc2ccccn2)cc1C	/	.	/	/	.
CC(=O)c1ccc(OC(C)c2nc3ccccc3s2)cc1 (stereo unspecified)	.	.	.	.	.
CN1CCN(S(=O)(=O)c2cccc(C(=O)Nc3sc4c(c3-c3nc5ccccc5[nH]3)CCCC4)c2)CC1	.	.	.	3.55µM	.
Cc1csc(SCC(=O)c2c(N)n(CC(C)C)c(=O)n(C)c2=O)n1	.	?	.	16µM	-75
CN(C)c1cccc2c1c(NC(=O)c1ccc(F)cc1)nn2C	.	.	.	.	.
CC(=O)c1ccc(S(=O)(=O)Nc2ccccc2C(=O)NC2CC2)cc1	.	.	?	.	.
COC(=O)C(=NNc1c(C)n(C)n(-c2ccccc2)c1=O)C(=O)OC	.	.	.	.	.
CCCc1cc(-c2n[nH]c(C(=O)OCC)c2-c2cscn2)c(O)cc1O	.	35.5µM	.	?	-86.8
COc1ccc(NC(=O)C2C(c3ccc4c(c3)OCO4)=Nc3ccccc3N2C(C)=O)cc1 (stereo unspecified)	/	.	/	/	.
CCC1(C2CCN(C(=O)c3ccc4ccccc4c3)CC2)NC(=O)N(CCc2scnc2C)C1=O (stereo unspecified)	/	.	/	/	/
CC(CC(=O)Nc1ccc2c(c1)c(=O)n(C)n2Cc1ccc(Cl)cc1)C(F)(F)F (stereo unspecified)	/	.	/	/	-72
Cc1cc(C)c(OCC(=O)OCC(=O)NCCC2=CCCCC2)c(C)c1	.	.	.	.	.
Cc1ccc(NC(=O)CSc2nc(C)c(Cc3ccccc3)c(=O)[nH]2)cc1	.	.	.	.	-64!
SMILES	AmpC inh no detg	FMDV antiviral	AmpC inh detg	HCV inh	HCMV antiviral
CCC1CN(CCNC(=O)c2cc(C(C)C)nn2C)Cc2cc(OC)ccc2O1 (stereo unspecified)	/	.	/	/	/
CC(C)N(C[C@@H]1CSCCS(=O)(=O)N1)C1CCCCC1	/	/	/	/	.
Cc1ccc(-c2cc[n+](Cc3ccccc3)cc2)cc1	.	?	.	?	?
Cc1c(Cl)cccc1N/C(SCC(=O)N1CCCCCC1)=C(/C#N)c1nc2ccccc2s1	.	?	.	?	-101.3
Cc1nn(-c2nc3ccccc3[nH]2)c(N)c1-c1ccccc1	.	.	.	32µM	.
CCN(CC)S(=O)(=O)c1ccc(N/N=C(\C)c2ccc(OC)cc2O)nc1	.	.	.	?	-62
COc1ccc(COc2ccccc2C(=O)NCc2ccccc2)cc1F	.	?	.	10µM	-69.2
CCOC(=O)c1c(N)sc(N)c1C(=O)OCC	.	32µM	.	.	.
Cc1cc(N/N=C/c2ccc(O)cc2O)c2ccccc2n1	.	.	.	?	.
O=C(O)c1ccc(/C=N/NC(=O)c2ccc(CN3c4cccc5cccc(c45)S3(=O)=O)cc2)cc1	28µM	.	.	.	.
O=C(Nc1ccccc1OC(F)F)c1ccn2ccnc2n1	/	/	/	/	.
Cc1cccc(C(=O)NCC(=O)N2CCOCC2)c1	.	.	.	.	.
O=C(COc1cccc2ccccc12)N/N=C/c1ccc(Sc2nc3ccccc3s2)o1	.	.	.	?	.
O=C1NC(=O)N(Cc2ccc(F)cc2)C(=O)/C1=C\c1ccc([N+](=O)[O-])s1	11.2µM	.	.	.	.
CC(C)(C)C(=O)N1CCN(c2ccnc3cc(Cl)ccc23)CC1	.	?	.	?	-98
CCOC(=O)c1cnc2cc(C(F)(F)F)ccc2c1N1CCN(c2cccc(Cl)c2)CC1	/	.	.	/	.
CC(C)NC(=O)c1ccc(-n2c(-c3ccccc3)cc3c2CCCC3)cc1	/	.	.	/	-67.9
O=C(CN(c1ccc(Br)cc1)S(=O)(=O)c1ccc(Cl)c([N+](=O)[O-])c1)NCCc1ccccc1	.	.	.	?	.
Cc1ccc(CNC(=O)c2cc(C3CC3)nc3c2c(C)nn3-c2cccc(Cl)c2C)cc1	/	.	.	/	.
COCCCNC(=S)NC1CC2CCCC(C1)N2Cc1ccco1 (stereo unspecified)	1.78µM	.	.	.	.
Cc1cc(C(=O)Nc2cccc(NC(=O)c3ccco3)c2)ccc1[N+](=O)[O-]	.	.	?	?	-82
O=C(NCc1ccc(C(F)(F)F)cc1)c1ccc(-c2ccc(F)c(F)c2)c2ccoc12	/	.	/	/	.
COC(=O)c1ccc(N2CCCCC2)c(NS(=O)(=O)c2ccc(C)cc2)c1	.	/	.	13µM	.
COc1cc(CN(C)Cc2cc(=O)oc3cc(C)c(Cl)cc23)ccc1OC(F)F	.	?	.	10µM	.
CC(C)CCn1c(=O)c2ccccc2n2c(CCl)nnc12	.	32µM	.	?	.
SMILES	AmpC inh no detg	FMDV antiviral	AmpC inh detg	HCV inh	HCMV antiviral
Cc1cc(C)c2nc(C(F)(F)F)c(C#N)c(N)c2c1	.	.	.	.	?
CCCCCCCCN1C(=O)[C@@H](CC(=O)NCCC(C)C)C[C@@]2(C(=O)OC)C1=C[C@H](C1CCCC1)O[C@@H]2C	/	/	/	/	.
COc1cc(C(Nc2ccccn2)c2ccc3ccc(C)nc3c2O)cc(OC)c1O (stereo unspecified)	.	35.5µM	.	.	/
O=C(NCC1CCCCC1)c1ccc(Br)o1	.	.	.	.	?
COc1cc(=O)n2c(c1C(=O)NCc1nonc1C)CCN(C(=O)c1cccc(C)c1C)CC2	/	.	/	/	/
O=S(=O)(c1cc(C(F)(F)F)ccc1Cl)N1CCCCCC1	.	/	.	.	.
CC(C)(C)C(=O)NC(=S)NNC(=O)c1ccc(-c2ccccc2)cc1	.[2.29 µM]	.	?	6.3µM	/
Cn1c(-c2cccnc2)cc2cnc(Nc3ccc(OC(F)(F)F)cc3)cc21	/	/	/	/	-60
O=c1[nH]c2cc([N+](=O)[O-])ccc2c2ccccc12	/	.	/	.	.
